Measurements taken from PubChem BioAssay (NCATS).
Records with an inconclusive call do not appear. The source made the active and inactive calls. Unless noted, the call rests on the fitted dose curve; in most records, active means well fitted curve in the direction sought with a large enough effect; inconclusive means small, poorly fitted or top-dose-only effect, or another doubt; inactive means no such curve, though single readings can be large; an effect the other way counts as inactive or inconclusive.

Experiments:
[1] = target: Lysosomal acid glucosylceramidase (Homo sapiens) (UniProt P04062); assay: Glucocerebrosidase-p2 (AID 348; in the data active means potency below about 10 µM; further: potency means the concentration at half of the fitted maximal effect); conditions: purified GBA, blue fluorogenic substrate, 40 min
Sequence of Lysosomal acid glucosylceramidase (Homo sapiens) (P04062 whole entry, looked up): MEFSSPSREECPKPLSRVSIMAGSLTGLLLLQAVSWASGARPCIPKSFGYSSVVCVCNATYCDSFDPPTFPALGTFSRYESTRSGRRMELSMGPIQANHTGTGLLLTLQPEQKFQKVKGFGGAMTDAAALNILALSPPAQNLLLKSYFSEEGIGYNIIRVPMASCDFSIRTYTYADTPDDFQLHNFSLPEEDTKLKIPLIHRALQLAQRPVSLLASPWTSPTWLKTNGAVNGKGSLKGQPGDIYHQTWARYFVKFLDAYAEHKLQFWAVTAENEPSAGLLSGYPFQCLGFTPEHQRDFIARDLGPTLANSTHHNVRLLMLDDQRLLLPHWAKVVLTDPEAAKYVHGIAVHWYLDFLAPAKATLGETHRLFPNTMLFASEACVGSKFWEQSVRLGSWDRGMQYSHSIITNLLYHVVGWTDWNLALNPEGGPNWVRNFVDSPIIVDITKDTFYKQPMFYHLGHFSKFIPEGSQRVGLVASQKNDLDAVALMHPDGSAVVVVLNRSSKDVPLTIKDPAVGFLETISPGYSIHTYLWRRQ
Summary of the method: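 Compounds titrated from 0.6 nM upwards against 0.2 nM enzyme in pH 5.9 citric acid/KH2PO4, taurocholate, tween-20; blue fluorogenic substrate 80 uM, 40 min room temperature, stopped and read Ex 365/Em 440 for AC50.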

[2] = AP1 Signaling Pathway (AID 357; active means well fitted curve in either direction with a large enough effect, not every such curve was filed as active; further: on the % scale 0 is the no-effect control and ±100 the full control effect); conditions: ME-180 AP-1-bla reporter, EGF-induced, beta-lactamase ratio, 5 h; at 7.69 µM (top of the series) unless noted
Summary of the method: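 AP-1-bla ME-180 cells with beta-lactamase reporter under AP-1 response element, stimulated with EC50 EGF; compounds titrated, 5 hours at 37 degrees Celsius. CCF4 read at 460/530 nm ratio; positive and negative modulators judged by AC50.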

[3] = target: Cytochrome P450 1A2 (Homo sapiens) (UniProt P05177); assay: p450-cyp1a2 (AID 410; calls by dose curve; further: potency means the concentration at half of the fitted maximal effect); conditions: recombinant CYP1A2, luciferin-ME demethylation, luminescence; series mostly up to 57 µM
Sequence of Cytochrome P450 1A2 (Homo sapiens) (P05177 whole entry, looked up): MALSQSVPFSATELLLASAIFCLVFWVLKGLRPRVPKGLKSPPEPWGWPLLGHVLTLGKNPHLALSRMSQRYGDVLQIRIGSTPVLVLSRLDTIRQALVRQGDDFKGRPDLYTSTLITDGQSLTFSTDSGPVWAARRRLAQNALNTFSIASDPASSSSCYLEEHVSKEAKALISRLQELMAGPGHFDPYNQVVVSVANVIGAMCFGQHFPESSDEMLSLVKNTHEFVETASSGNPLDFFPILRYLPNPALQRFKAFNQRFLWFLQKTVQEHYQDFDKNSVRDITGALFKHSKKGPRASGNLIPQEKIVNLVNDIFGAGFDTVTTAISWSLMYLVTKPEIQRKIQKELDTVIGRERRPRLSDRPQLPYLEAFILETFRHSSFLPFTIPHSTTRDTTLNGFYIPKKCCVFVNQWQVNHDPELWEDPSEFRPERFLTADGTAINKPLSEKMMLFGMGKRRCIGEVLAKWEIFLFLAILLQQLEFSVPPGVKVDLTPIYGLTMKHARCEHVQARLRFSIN
Summary of the method: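 Inhibition was calculated relative to 57 uM furafylline (full inhibition). The reaction used human CYP1A2 at 20nM with Luciferin-ME at its Km, 100uM, driven by an NADPH-regenerating system for 60 min at room temperature.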

[4] = NFAT Signaling Pathway (AID 444; active means well fitted curve in either direction with a large enough effect, not every such curve was filed as active;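 further: carbachol stimulus at about its EC50 of 1 µM final; on the % scale 0 is the no-effect control and ±100 the full control effect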); conditions: Jurkat NFAT-bla M1, carbachol, beta-lactamase ratio, 5 h; at 7.69 µM (top of the series) unless noted
Summary of the method: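 Jurkat cells with NFAT-driven β-lactamase reporter and co-expressed M1 receptor, stimulated with carbachol (final 1 uM, ~EC50), compound titration, 5 h at 37 °C. CCF4 loaded 1 h at RT; 460/530 nm ratio gave %activity and AC50.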

[5] = Stat Signaling Pathway (AID 446; active means well fitted curve in either direction with a large enough effect, not every such curve was filed as active;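 further: ME-180 cervical cancer cells given 40 pM IL-6 alongside compound; SIE-controlled beta-lactamase reporter measured as 460/530 nm FRET emission ratio; on the % scale 0 is the no-effect control and ±100 the full control effect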); conditions: ME-180 (cervical carcinoma) SIE beta-lactamase reporter, IL-6 stimulated, 5 h; at 7.69 µM (top of the series) unless noted
Summary of the method: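 IL-6/STAT signaling read in ME-180 cells via an SIE beta-lactamase reporter. Stimulus was 40 pM IL-6 (its AC50) for 5 hrs, so both activation and inhibition register.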

[6] = target: Glucocorticoid receptor (Homo sapiens) (UniProt P04150); assay: GR-GFP Redistribution (AID 450;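 active means compounds whose dose series gives a full or clear partial fitted curve of increased nuclear translocation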; further: potency means the concentration at half of the fitted maximal effect); conditions: U2OS GR-GFP nuclear translocation, laser cytometry, 2 h
Sequence of Glucocorticoid receptor (Homo sapiens) (P04150 whole entry, looked up, the tested form may be a part): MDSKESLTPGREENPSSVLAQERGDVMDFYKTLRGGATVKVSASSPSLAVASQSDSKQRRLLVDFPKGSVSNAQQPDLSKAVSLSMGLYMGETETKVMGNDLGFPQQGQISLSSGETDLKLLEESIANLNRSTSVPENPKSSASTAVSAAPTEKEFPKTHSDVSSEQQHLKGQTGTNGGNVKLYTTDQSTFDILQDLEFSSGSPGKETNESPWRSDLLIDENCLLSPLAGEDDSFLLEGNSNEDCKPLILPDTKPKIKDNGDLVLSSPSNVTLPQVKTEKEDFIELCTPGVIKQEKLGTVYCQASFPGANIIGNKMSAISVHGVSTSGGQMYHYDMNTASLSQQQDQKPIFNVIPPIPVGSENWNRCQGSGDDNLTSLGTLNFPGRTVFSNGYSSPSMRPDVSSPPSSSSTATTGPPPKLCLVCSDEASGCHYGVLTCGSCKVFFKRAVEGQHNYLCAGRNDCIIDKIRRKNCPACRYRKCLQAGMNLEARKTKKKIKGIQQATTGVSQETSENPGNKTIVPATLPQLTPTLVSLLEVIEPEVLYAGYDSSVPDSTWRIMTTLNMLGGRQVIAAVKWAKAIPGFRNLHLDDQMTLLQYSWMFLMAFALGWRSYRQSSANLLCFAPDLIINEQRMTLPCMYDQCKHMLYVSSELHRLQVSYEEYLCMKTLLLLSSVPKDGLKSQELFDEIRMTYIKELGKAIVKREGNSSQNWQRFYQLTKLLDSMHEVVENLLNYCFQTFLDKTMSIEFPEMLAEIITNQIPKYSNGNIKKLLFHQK

[7] = target: Glucocorticoid receptor (Homo sapiens) (UniProt P04150); assay: GR-EFC Redistribution (AID 451; calls by dose curve; further: potency means the concentration at half of the fitted maximal effect); conditions: CHO-K1 GR-EFC translocation, beta-gal luminescence, 2 h
Summary of the method: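 CHO-K1 cells expressing nuclear EA and GR-ED fragments of b-gal; compounds titrated up to 46 uM final, 2 h at 37 C. GR nuclear translocation read as complemented b-gal luminescence after 1 h RT detection.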

[8] = target: Mitogen-activated protein kinase 10 (Mus musculus) (UniProt Q61831); assay: JNK3 AlphaScreen Assay (AID 530; active means well fitted curve in either direction with a large enough effect, not every such curve was filed as active;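 further: kinase came from lysate of stimulated human HepG2 cells; signal reports phosphorylation of biotinylated GST-cJun 1-79 at Ser73 with 10 µM ATP; on the % scale 0 is the no-effect control and ±100 the full control effect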); conditions: JNK3 lysate, c-Jun phosphorylation; series mostly up to 57.1 µM
Summary of the method: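 qHTS format: compounds tested as titrations against IL-1beta/TNF-alpha-activated HepG2 lysate JNK3 with biotin-GST-cJun substrate and 10 uM ATP at room temperature. Loss of anti-phospho-cJun AlphaScreen signal indicates inhibition.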

[9] = target: 3',5'-cyclic-AMP phosphodiesterase 4B (Homo sapiens) (UniProt Q07343); assay: qHTS Assay for Inhibitors of PDE-IV (AID 607; active means well fitted activation curve with a large enough effect in the main read-out, with a control signal flat, not every such curve was filed as active; further: % of control where 0% means no effect); conditions: HEK293 ACTOne CNG channel cells, membrane potential fluorescence; series mostly up to 22.9 µM
Sequence of 3',5'-cyclic-AMP phosphodiesterase 4B (Homo sapiens) (Q07343 whole entry, looked up): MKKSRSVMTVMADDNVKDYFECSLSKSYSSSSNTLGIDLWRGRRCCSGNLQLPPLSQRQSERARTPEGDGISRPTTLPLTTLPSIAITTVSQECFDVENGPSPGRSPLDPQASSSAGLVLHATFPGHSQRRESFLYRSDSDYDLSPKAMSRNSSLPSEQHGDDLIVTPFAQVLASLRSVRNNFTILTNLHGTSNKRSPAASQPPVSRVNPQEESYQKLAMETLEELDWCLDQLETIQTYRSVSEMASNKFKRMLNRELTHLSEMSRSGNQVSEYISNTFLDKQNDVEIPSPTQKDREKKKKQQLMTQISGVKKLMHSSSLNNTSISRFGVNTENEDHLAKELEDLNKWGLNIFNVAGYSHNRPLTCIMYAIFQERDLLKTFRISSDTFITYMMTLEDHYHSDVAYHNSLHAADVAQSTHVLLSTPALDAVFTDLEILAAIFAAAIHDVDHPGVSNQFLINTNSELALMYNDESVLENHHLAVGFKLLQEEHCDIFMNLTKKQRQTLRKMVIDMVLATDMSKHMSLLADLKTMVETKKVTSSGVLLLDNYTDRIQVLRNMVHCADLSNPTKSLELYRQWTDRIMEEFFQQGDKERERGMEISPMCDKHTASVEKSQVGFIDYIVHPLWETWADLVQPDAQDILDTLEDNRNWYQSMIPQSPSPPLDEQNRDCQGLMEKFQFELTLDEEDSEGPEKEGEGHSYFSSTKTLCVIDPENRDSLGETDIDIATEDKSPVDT
Summary of the method: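 Live HEK293 cells with a modified cyclic nucleotide-gated (CNG) channel report intracellular cAMP via membrane-potential dye fluorescence (ex 535/em 590 nm). Endogenous PDE-IV was targeted. Compounds were tested at up to 22.9 uM final; RO 20-1724 100 uM served as control.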

[10] = qHTS Assay for Lipid Storage Modulators (AID 1519; calls by dose curve); conditions: Drosophila S3 cells, BODIPY lipid droplet/cell ratio, laser cytometry, cells loaded with oleic acid; for activity change, negative = inhibition: at 57.5 µM (top of the series)
Summary of the method: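 Cells seeded at 5,000 per well were treated with compounds over a concentration series and loaded with oleic acid (400 uM, as added). Lipid droplet fluorescence (488 nm excitation, 500-530 nm channel) was read by laser-scanning cytometry and normalized to 20 uM Triacsin C.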

[11] = target: Dual specificity protein kinase CLK4 (Homo sapiens) (UniProt Q9HAZ1); assay: qHTS Assay for Inhibitors of CDC-like Kinase 4 (Kinase-Glo Assay) (AID 1770); conditions: recombinant Clk4, Kinase-Glo ATP depletion luminescence; series mostly up to 66.7 µM; further: nearly all actives have a fitted effect of over 65% in size; further: potency means the concentration at half of the fitted maximal effect
Sequence of Dual specificity protein kinase CLK4 (Homo sapiens) (Q9HAZ1 whole entry, looked up): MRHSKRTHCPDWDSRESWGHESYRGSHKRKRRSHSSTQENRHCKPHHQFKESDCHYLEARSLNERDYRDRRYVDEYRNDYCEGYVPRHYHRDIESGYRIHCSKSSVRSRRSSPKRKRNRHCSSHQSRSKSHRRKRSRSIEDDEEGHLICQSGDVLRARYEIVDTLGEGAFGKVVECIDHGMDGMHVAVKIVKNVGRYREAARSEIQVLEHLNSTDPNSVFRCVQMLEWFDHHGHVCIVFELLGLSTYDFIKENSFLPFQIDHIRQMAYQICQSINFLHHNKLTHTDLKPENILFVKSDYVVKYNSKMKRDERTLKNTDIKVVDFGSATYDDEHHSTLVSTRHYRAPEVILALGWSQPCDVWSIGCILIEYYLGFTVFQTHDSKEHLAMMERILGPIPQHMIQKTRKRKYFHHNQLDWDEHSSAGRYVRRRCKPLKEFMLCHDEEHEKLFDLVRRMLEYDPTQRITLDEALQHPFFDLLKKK
Summary of the method: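 Clk4 25 nM, RS peptide 100 uM, ATP 1 uM, pH 7.5 Tris, 10 mM MgCl2, 2.5 mM DTT; 4.5 h RT; ATP depletion read by Kinase-Glo luminescence.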

[12] = target: Dual specificity protein kinase CLK4 (Homo sapiens) (UniProt Q9HAZ1); assay: qHTS Assay for Inhibitors of CDC-like Kinase 4 (ADP-Glo Assay) (AID 1771); conditions: recombinant CLK4, ADP-Glo luminescence; series mostly up to 80 µM; further: nearly all actives have a fitted effect of over 70% in size; further: potency means the concentration at half of the fitted maximal effect
Summary of the method: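 Kinase reaction: Clk4 at 25 nM, RS repeat peptide substrate at 100 uM, ATP at 1 uM, 1 hr, room temperature. Product ADP detected as luciferase signal via ADP-Glo.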

[13] = target: Dual specificity protein kinase CLK4 (Homo sapiens) (UniProt Q9HAZ1); assay: qHTS Assay for Inhibitors of CDC-like Kinase 4 (ADP-FP Assay) (AID 1795); conditions: Transcreener ADP fluorescence polarization; series mostly up to 50 µM; further: nearly all actives have a fitted effect of over 60% in size; further: potency means the concentration at half of the fitted maximal effect
Summary of the method: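 Kinase activity was followed as ADP output, converted from fluorescence polarization with a calibration curve. Reactions ran one hour at low ATP (1 uM) with RS peptide substrate.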

[14] = target: Ubiquitin carboxyl-terminal hydrolase 1 (Homo sapiens) (UniProt O94782); assay: Inhibitors of USP1/UAF1: Pilot qHTS (AID 504865); conditions: purified USP1/UAF1, Ub-rhodamine cleavage fluorescence; series mostly up to 54.9 µM;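 further: rhodamine fluorescence freed from ubiquitin-rhodamine substrate followed over time; top concentration of the series differs between compounds; on the % scale 0 is the no-effect control and ±100 the full control effect; nearly all actives have a fitted effect of over 35% in size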
Sequence of Ubiquitin carboxyl-terminal hydrolase 1 (Homo sapiens) (O94782 whole entry, looked up): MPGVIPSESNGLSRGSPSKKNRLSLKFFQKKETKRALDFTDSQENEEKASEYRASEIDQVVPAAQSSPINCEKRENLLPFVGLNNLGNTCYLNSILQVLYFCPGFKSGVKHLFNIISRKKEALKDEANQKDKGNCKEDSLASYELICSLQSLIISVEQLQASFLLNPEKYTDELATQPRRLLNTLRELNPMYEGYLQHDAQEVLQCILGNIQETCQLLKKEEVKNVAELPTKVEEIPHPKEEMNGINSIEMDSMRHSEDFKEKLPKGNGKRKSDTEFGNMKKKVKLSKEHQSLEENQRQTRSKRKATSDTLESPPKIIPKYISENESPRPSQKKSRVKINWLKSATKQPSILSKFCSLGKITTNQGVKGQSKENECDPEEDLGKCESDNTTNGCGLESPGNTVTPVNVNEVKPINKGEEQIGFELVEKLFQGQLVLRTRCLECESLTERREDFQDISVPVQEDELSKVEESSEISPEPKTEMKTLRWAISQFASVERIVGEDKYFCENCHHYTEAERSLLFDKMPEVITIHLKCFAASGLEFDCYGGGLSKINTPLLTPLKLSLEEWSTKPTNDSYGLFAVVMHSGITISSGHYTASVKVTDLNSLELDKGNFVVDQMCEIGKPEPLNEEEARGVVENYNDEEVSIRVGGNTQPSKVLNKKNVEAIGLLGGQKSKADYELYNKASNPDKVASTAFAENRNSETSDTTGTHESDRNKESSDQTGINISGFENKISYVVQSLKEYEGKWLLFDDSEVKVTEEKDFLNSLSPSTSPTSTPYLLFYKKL
Summary of the method: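 Enzyme-free wells gave the negative control, while test wells held 1nM USP1/UAF1 preincubated with compound for 15 min at room temperature. Ub-Rho at 150nM final started the reaction, and fluorescence at 480/540 nm was recorded kinetically.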

[15] = target: Cytochrome P450 3A4 (Homo sapiens) (UniProt P08684); assay: qHTS Assay for Inhibitors and Substrates of Cytochrome P450 3A4 (AID 884); conditions: recombinant CYP3A4, Luciferin-PPXE luminescence; series mostly up to 57.1 µM; further: on the % scale 0 is the no-effect control and ±100 the full control effect; nearly all actives have a fitted effect of over 50% in size
Sequence of Cytochrome P450 3A4 (Homo sapiens) (P08684 whole entry, looked up): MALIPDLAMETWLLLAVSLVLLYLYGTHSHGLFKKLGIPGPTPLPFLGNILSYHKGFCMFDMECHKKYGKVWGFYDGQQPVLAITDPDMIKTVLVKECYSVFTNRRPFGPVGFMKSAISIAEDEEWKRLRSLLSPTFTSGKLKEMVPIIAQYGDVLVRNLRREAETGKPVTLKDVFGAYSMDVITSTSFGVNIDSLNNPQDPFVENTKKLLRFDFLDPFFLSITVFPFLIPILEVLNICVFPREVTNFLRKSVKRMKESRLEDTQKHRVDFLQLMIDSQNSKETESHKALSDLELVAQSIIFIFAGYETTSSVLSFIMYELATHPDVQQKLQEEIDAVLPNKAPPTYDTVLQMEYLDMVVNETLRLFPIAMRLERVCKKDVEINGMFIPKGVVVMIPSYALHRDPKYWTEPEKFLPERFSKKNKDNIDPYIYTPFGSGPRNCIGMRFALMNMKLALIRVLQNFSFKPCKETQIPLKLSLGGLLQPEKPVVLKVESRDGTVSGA
Summary of the method: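 20 nM human CYP3A4 with 25 uM Luciferin-PPXE (at KM) in 200 mM KPO4, preincubated 10 min with compound; NADPH regeneration started a 60 min RT reaction. Luciferin detected by luminescence, normalized to 57 uM ketoconazole as full inhibition.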

[16] = Confirmation and Secondary Assay for Modulators of Hemoglobin Beta Chain Splicing at IVS2 654 locus (AID 910); conditions: HeLa EGFP-654 splicing reporter, GFP fluorescence, 48 h; series mostly up to 38.3 µM;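 further: HeLa cells stably carrying EGFP split by mutant beta-globin IVS2-654 intron; % of control where 0% means no effect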
Summary of the method: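 HeLa cells stably expressing EGFP interrupted by β-globin IVS2-654 intron, seeded overnight in Opti-MEM/2% FCS, then treated 2 days at 37 °C. Restored splicing read as total peak GFP intensity per well by laser scanning cytometry (488 nm excitation, 500–520 nm emission); 500 nM antisense PNA as control.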

[17] = Confirmation and Secondary Assay for Modulators of Hemoglobin Beta Chain Splicing at IVS2 705 locus (AID 930); conditions: HeLa EGFP-705 splicing reporter, GFP fluorescence, 48 h; series mostly up to 38.3 µM;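 further: HeLa cells stably expressing the EGFP-705 splicing reporter; GFP fluorescence per well restored by corrected splicing of the IVS2-705 intron in EGFP; % of control where 0% means no effect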
Summary of the method: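 Fluorescence gain (488 nm laser, 500-520 nm PMT) reflects restored correct splicing of a mutant IVS2-705 intron inside EGFP in stably transfected HeLa cells after 2-day compound treatment.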

[18] = measured here: cell count channel max response
[19] = measured here: lipid channel max response

SMILES | Potency [1] | activity change, negative = inhibition [2] | Potency [3] | activity change, negative = inhibition [4] | activity, negative = inhibition [5] | Potency [6] | Potency [7] | Potency [8] | Potency [9] | activity change, negative = inhibition [10] | max response [10, 18] [%] | max response [10, 19] [%] | Potency [11] | Potency [12] | Potency [13] | Potency [14] | Potency [15] | Potency [16] | outcome [17]
COc1ccc(-c2nc3cnc(N4CCN(C)CC4)nc3n(C3CC3)c2=O)cc1 | > 11.4 µM (inactive) | -5.97% (inactive) | 20 µM (active) | -2.54% (inactive) | -7.93% (inactive) | > 9.22 µM (inactive) | > 46 µM (inactive) | inactive | inactive | 2.69% (inactive) | 2.3 | 3.44 | inactive | inactive | inactive | inactive |  |  | 
COc1ccc(-c2nc3cnc(N4CCN(C)CC4)nc3n(C)c2=O)cc1 | > 11.4 µM (inactive) | 14.5% (inactive) | 25.1 µM (active) | 27.7% (inactive) | 26.5% (inactive) | > 9.22 µM (inactive) | > 46 µM (inactive) | inactive | inactive | 1.83% (inactive) | 6.37 | 3.68 | inactive | inactive | inactive | inactive |  |  | 
CC(C)=CCC/C(C)=C/CC/C(C)=C/CC/C(C)=C/CC/C(C)=C/CC/C(C)=C/CC/C(C)=C/CC/C(C)=C/CC/C(C)=C/CO |  |  |  |  |  |  |  |  |  | 5.78% (inactive) | 6.17 | 20.4 |  |  |  | inactive | inactive | inactive | inactive
CNC(=O)[C@H]1O[C@@H](n2cnc3c(N)ncnc32)[C@H](O)[C@H]1O |  |  |  |  |  |  |  |  |  | -1.94% (inactive) | -22.6 | -24.5 |  |  |  |  |  |  | 
Clc1ccccc1-c1nc(NC2CCNCC2)c2ccccc2n1 | > 11.4 µM (inactive) | -8.89% (inactive) | 20 µM (active) | 7.15% (inactive) | 3.31% (inactive) | > 46 µM (inactive) | > 46 µM (inactive) | inactive | inactive | 1.68% (inactive) | 15.1 | 17.6 | 10 µM (active) | 12.6 µM (active) | 12.6 µM (active) | inactive |  |  | 
